Results filed as inconclusive are left out. A call without a number means that no potency is given here. Calls of active or inactive are those of the source. Unless noted, calls come from the whole dose curve; as a rule, active = well fitted curve in the direction sought with a large enough effect in the repeat runs; inconclusive = weak or mixed curves; inactive = no such curve, though single readings can be large; an effect the other way counts as inactive or inconclusive.
Tests used:
[1] = qHTS assay for small molecule agonists of the p53 signaling pathway - cell viability (AID 651633; calls by dose curve;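 note: p53RE-bla HCT reporter cells with a stable beta-lactamase p53 reporter; series mostly up to about 83 µM; nearly all actives have a fitted effect of over 30% in size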)
Outline: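 p53RE-bla cells were treated with compound for 16 hours at 37 C. Cytotoxicity was then measured as CellTiter-Glo luminescence after 30 min at room temperature.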

[2] = qHTS assay for small molecule disruptors of the mitochondrial membrane potential - cell viability (AID 720634; calls by dose curve;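 note: human HepG2 liver cancer cells; series mostly up to about 83 µM; nearly all actives have a fitted effect of over 20% in size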)
Outline: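 ATP-based luminescent viability readout (CellTiter-Glo, 30 min, room temperature) in HepG2 cells multiplexed with the m-MPI membrane potential dye; compound exposure lasted 1 hr at 37 C.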

[3] = qHTS assay to test for compound auto fluorescence at 590 nm (red) in HepG2 cells (AID 720674)
Outline: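 Fluorescence at 590 nm emission following 540 nm excitation was recorded from HepG2 wells one hour after compound transfer, with DMSO-only wells as vehicle and Rose Bengal sodium equivalency as the scale.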

[4] = qHTS assay to test for compound auto fluorescence at 535 nm (green) in HepG2 cells (AID 720675)
[5] = qHTS assay to test for compound auto fluorescence at 460 nm (blue) in HEK293 cells (AID 720678)
Outline: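 Blue-channel (Ex/Em 405/460 nm) intensity measured in HEK293 cultures after overnight compound exposure at 37C; signal expressed relative to triamterene. Cells plated 2,000 per well in 10% dialyzed FBS medium and allowed 4-5 hr to attach.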

[6] = qHTS assay to test for compound auto fluorescence at 590 nm (red) in HEK293 cells (AID 720679)
Outline: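 Red-channel autofluorescence (Ex/Em 540/590 nm; Rose Bengal sodium reference) was measured after overnight 37C, 5% CO2 exposure of attached HEK293 cells, 2,000 per well in medium with 10% dialyzed FBS.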

[7] = qHTS assay to test for compound auto fluorescence at 460 nm (blue) in HEK293 cell free culture (AID 720681)
Outline: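 Compounds were added to cell-free DMEM with 10% FBS and fluorescence read directly. The blue channel used 405 nm excitation and 460 nm emission, with triamterene as the reference fluorophore.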

[8] = qHTS assay to test for compound auto fluorescence at 535 nm (green) in HEK293 cell free culture (AID 720682)
Outline: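 Intrinsic compound fluorescence is measured in culture medium containing 10% FBS, with excitation at 485 nm and detection at 535 nm, referenced to fluorescein.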

[9] = qHTS assay to test for compound auto fluorescence at 590 nm (red) in HEK293 cell free culture (AID 720683)
Outline: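 Cell-free wells of DMEM with 10% FBS received compound, and intrinsic fluorescence was read at excitation/emission 540/590 nm. Values expressed as equivalence to Rose Bengal sodium.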

[10] = qHTS assay to test for compound auto fluorescence at 590 nm (red) in HepG2 cell free culture (AID 720684)
Outline: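 Rose Bengal sodium served as the reference for red signal. Test compounds were dispensed into serum-containing MEM (10% FBS) without cells, and plates were read at 540/590 nm.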

[11] = qHTS assay to test for compound auto fluorescence at 535 nm (green) in HepG2 cell free culture (AID 720686)
[12] = qHTS assay to test for compound auto fluorescence at 460 nm (blue) in HepG2 cells (AID 720687)
Outline: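 HepG2 cells in MEM with 10% FBS, attached overnight at 37 C, were exposed to compound or DMSO for 1 hr at 37 C, 5% CO2. Blue fluorescence was read at 405/460 nm, with triamterene as reference fluorophore.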

[13] = qHTS assay to identify small molecule antagonists of the glucocorticoid receptor (GR) signaling pathway - cell viability counter screen (AID 720693); note: nearly all actives have a fitted effect of over 55% in size
[14] = qHTS assay to identify small molecule antagonists of the androgen receptor (AR) signaling pathway using the MDA cell line - cell viability counter screen (AID 743041; note: nearly all actives have a fitted effect of over 45% in size)
Outline: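 Cytotoxicity counter screen: MDA-kb2 AR-luc cells, compound + R1881, 16 h, 37C, 0% CO2; CellTiter-Fluor added at 15.5 h, fluorescence read after 30 min.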

[15] = qHTS assay to identify small molecule antagonists of the estrogen receptor alpha (ER-alpha) signaling pathway using the BG1 cell line - cell viability counter screen (AID 743081);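 note: compound given together with 17beta-estradiol as the ER stimulus; series mostly up to about 70 µM; nearly all actives have a fitted effect of over 45% in size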
[16] = target: Aromatase (Homo sapiens) (UniProt P11511); assay: qHTS assay to identify aromatase inhibitors (AID 743083); note: series mostly up to about 70 µM; nearly all actives have a fitted effect of over 55% in size
Aromatase (Homo sapiens), sequence (P11511 whole entry, looked up): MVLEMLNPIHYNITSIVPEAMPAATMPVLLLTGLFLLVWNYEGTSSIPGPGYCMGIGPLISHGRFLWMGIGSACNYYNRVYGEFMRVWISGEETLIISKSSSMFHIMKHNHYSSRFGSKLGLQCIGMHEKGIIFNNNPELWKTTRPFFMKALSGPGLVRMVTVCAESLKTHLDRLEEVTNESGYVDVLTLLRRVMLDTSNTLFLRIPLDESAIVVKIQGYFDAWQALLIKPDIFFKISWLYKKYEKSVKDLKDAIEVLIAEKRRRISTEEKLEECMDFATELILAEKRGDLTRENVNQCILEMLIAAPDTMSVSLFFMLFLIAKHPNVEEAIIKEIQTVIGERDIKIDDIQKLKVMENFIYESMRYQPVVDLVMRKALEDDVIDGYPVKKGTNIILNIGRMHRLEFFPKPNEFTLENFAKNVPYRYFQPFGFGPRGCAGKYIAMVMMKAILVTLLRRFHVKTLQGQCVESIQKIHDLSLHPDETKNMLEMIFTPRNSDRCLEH

[17] = qHTS assay to identify aromatase inhibitors - cell viability counter screen (AID 743084);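 note: cells stimulated with testosterone during compound exposure; nearly all actives have a fitted effect of over 55% in size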
[18] = target: Aryl hydrocarbon receptor (Homo sapiens) (UniProt P35869); assay: qHTS assay to identify small molecule that activate the aryl hydrocarbon receptor (AhR) signaling pathway (AID 743085);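 note: HG2L7.5c1 human HepG2 liver cells with stably integrated DRE-driven firefly reporter; series mostly up to about 70 µM; nearly all actives have a fitted effect of over 15% in size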
Aryl hydrocarbon receptor (Homo sapiens), sequence (P35869 whole entry, looked up): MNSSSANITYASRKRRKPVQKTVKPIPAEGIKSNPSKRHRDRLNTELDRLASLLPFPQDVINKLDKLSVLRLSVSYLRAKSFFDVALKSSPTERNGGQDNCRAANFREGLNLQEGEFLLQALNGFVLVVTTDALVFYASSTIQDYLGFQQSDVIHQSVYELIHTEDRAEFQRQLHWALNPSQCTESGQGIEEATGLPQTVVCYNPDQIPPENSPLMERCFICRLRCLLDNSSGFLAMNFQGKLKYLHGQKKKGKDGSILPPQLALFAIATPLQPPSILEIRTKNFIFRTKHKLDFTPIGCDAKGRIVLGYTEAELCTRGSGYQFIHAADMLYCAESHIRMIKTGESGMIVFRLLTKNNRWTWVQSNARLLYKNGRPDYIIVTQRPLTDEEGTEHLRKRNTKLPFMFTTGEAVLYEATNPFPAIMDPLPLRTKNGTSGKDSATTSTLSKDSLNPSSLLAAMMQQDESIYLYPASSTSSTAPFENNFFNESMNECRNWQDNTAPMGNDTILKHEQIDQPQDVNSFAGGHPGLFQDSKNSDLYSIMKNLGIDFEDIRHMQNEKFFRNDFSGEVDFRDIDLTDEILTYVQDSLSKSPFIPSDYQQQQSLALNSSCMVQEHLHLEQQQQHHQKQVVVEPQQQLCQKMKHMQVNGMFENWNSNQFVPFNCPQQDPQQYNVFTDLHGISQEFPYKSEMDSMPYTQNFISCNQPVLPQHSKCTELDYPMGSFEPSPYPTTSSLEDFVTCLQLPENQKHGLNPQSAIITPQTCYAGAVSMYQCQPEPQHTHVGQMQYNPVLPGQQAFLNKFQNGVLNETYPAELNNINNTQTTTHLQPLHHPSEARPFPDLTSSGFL
Outline: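 Reporter assay in engineered HepG2 line HG2L7.5c1, whose plasmid carries twenty dioxin responsive elements upstream of firefly luciferase. Treatment lasted 24 h at 37C; ONE-Glo luminescence gauged induction.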

[19] = qHTS assay to identify small molecule that activate the aryl hydrocarbon receptor (AhR) signaling pathway - cell viability counter screen (AID 743086); note: nearly all actives have a fitted effect of over 45% in size; note: potency is the fitted concentration of half-maximal effect
Outline: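 HepG2-AhR-luc (HG2L7.5c1) cells, 4000/well, treated 24 h at 37 C with compound; viability measured as CellTiter-Fluor fluorescence after 30 min in the same wells as the luciferase read.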

[20] = qHTS assay to identify small molecule phospholipidosis (PLD) inducers (AID 1259344; active = well fitted curve in the direction sought with a large enough effect; an effect the other way counts as inactive or inconclusive)
Outline: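 Read-out is LipidTOX Red fluorescence (ex 595/em 615) imaged in HepG2 cells after 24 h compound exposure at 37 C, with Hoechst nuclear counterstain (ex 352/em 461) allowing per-cell normalisation.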

| SMILES | Potency [1] | Potency [2] | outcome [3] | Potency [4] | Potency [5] | outcome [6] | Potency [7] | Potency [8] | outcome [9] | outcome [10] | Potency [11] | Potency [12] | Potency [13] | Potency [14] | Potency [15] | Potency [16] | Potency [17] | Potency [18] | Potency [19] | Potency [20] |
| --- | --- | --- | --- | --- | --- | --- | --- | --- | --- | --- | --- | --- | --- | --- | --- | --- | --- | --- | --- | --- |
| C[N+]1([O-])[C@@H]2CC[C@H]1CC(OC(=O)C(CO)c1ccccc1)C2 (some centres not stated) | inactive | inactive | inactive | inactive | inactive | inactive | inactive | inactive | inactive | inactive | inactive | inactive | inactive | inactive | inactive | inactive | inactive | inactive | inactive | inactive |
| C#CCN1CC(=O)N(COC(=O)C2C(C=C(C)C)C2(C)C)C1=O (configuration not stated) | inactive | inactive | inactive | inactive | inactive | inactive | inactive | inactive | inactive | inactive | inactive | inactive | inactive | inactive | inactive | inactive | inactive | inactive | inactive | inactive |
| Cc1nnc2n1-c1ccc(Cl)cc1C(c1ccccc1Cl)=NC2 | inactive | inactive | inactive | inactive | inactive | inactive | inactive | inactive | inactive | inactive | inactive | inactive | inactive | inactive | inactive | inactive | inactive | – | inactive | inactive |
| C[N+]1(C)CCCCC1COC(=O)C(O)(c1ccccc1)c1ccccc1 (configuration not stated) | inactive | inactive | inactive | inactive | inactive | inactive | inactive | inactive | inactive | inactive | inactive | inactive | inactive | inactive | inactive | inactive | inactive | inactive | inactive | inactive |
| CCN(CC)C(=O)N[C@H]1C[C@@H]2c3cccc4[nH]cc(c34)C[C@H]2N(C)C1 | inactive | inactive | inactive | inactive | inactive | inactive | inactive | inactive | inactive | inactive | inactive | inactive | inactive | inactive | inactive | inactive | inactive | – | inactive | inactive |
| CN1CCCC(=C(c2cccs2)c2cccs2)C1 | inactive | inactive | inactive | inactive | inactive | inactive | inactive | inactive | inactive | inactive | inactive | inactive | inactive | inactive | inactive | inactive | inactive | inactive | inactive | inactive |
| CN1[C@H]2CC[C@@H]1[C@@H](C(=O)O)[C@@H](OC(=O)c1ccccc1)C2 | inactive | inactive | inactive | inactive | inactive | inactive | inactive | inactive | inactive | inactive | inactive | inactive | inactive | inactive | inactive | inactive | inactive | inactive | inactive | inactive |
| CCC(=O)O[C@]1(c2ccccc2)CCN(C)C[C@H]1C | inactive | inactive | inactive | inactive | inactive | inactive | inactive | inactive | inactive | inactive | inactive | inactive | inactive | inactive | inactive | inactive | inactive | inactive | inactive | inactive |
| N#CC1(N2CCCCC2)CCCCC1 | inactive | inactive | inactive | inactive | inactive | inactive | inactive | inactive | inactive | inactive | inactive | inactive | inactive | inactive | inactive | inactive | inactive | inactive | inactive | inactive |
| COC(=O)[C@@H]1[C@H]2CC[C@@H](C[C@H]1OC(=O)c1ccccc1)N2C | inactive | inactive | inactive | inactive | inactive | inactive | inactive | inactive | inactive | inactive | inactive | inactive | inactive | inactive | inactive | inactive | inactive | inactive | inactive | inactive |
| NC1=NC(=O)N2CC12 (configuration not stated) | inactive | inactive | inactive | inactive | inactive | inactive | inactive | inactive | inactive | inactive | inactive | inactive | inactive | inactive | inactive | inactive | inactive | inactive | inactive | inactive |
| COC([CH2][Hg])CNC(=O)c1ccccc1OCC(=O)O (configuration not stated) | inactive | inactive | inactive | inactive | inactive | inactive | inactive | inactive | inactive | inactive | inactive | inactive | inactive | inactive | inactive | inactive | inactive | – | inactive | inactive |
| S=C(S)N1CCNCC1 | inactive | inactive | inactive | inactive | inactive | inactive | inactive | inactive | inactive | inactive | inactive | inactive | inactive | inactive | inactive | inactive | inactive | inactive | inactive | inactive |
| CCNCC(O)c1cccc(O)c1 (configuration not stated) | inactive | inactive | inactive | inactive | inactive | inactive | inactive | inactive | inactive | inactive | inactive | inactive | inactive | inactive | – | inactive | inactive | inactive | inactive | inactive |
| C[C@]12CC[C@H]3[C@@H](CCC4=C(Cl)C(=O)CC[C@@]43C)[C@@H]1CC[C@@H]2O | inactive | inactive | inactive | inactive | inactive | inactive | inactive | inactive | inactive | inactive | inactive | inactive | inactive | inactive | inactive | inactive | inactive | inactive | inactive | inactive |
| CCCCCCC(=O)O[C@H]1CC[C@H]2[C@@H]3CC[C@H]4CC(=O)C=C(C)[C@]4(C)[C@H]3CC[C@]12C | – | inactive | inactive | inactive | inactive | inactive | inactive | inactive | inactive | inactive | inactive | inactive | inactive | inactive | inactive | inactive | inactive | inactive | inactive | inactive |
| COc1cc([C@@H]2c3cc4c(cc3[C@@H](O)[C@H]3COC(=O)[C@H]23)OCO4)cc(OC)c1O | inactive | inactive | inactive | inactive | inactive | inactive | inactive | inactive | inactive | inactive | inactive | inactive | inactive | – | – | inactive | inactive | – | 29.8 µM (active) | inactive |
